Only a selection was taken, and hits are over-represented in it overall.
Pf Dd2 growth: blocks in vitro growth of P. falciparum Dd2; P. falciparum Dd2 growth, SYBR Green, 72 h; Potency, µM (series often up to 28.9 µM), without a hit: at the highest dose activity, negative = inhibition, hits mostly inhibitors; 4.3% of 120,000 active; active = well fitted inhibition curve with a large enough effect;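 note: plate controls were DMSO vehicle for no effect and reference drug for full effect; nearly all actives have a fitted effect of over 65% in size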
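Infected erythrocytes (Dd2, 0.3% parasitemia, 2.5% hematocrit final) are added to compound in RPMI-1640/Albumax II medium, grown 72 h at 37C in low oxygen, then lysed with saponin/Triton-X containing SYBR Green and read by fluorescence.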
* = called active by the depositor; i = inactive; [ ] = remark or other dose. Potency is the fitted concentration of half-maximal effect.

SMILES	Pf Dd2 growth
O=C(Cn1ccn2nc(-c3ccc(F)cc3)c(CO)c2c1=O)NCCc1ccccc1	0.9%
COCC(=O)N[C@@H]1CN(S(=O)(=O)Cc2ccccc2)CC[C@@H]1c1nc(C)no1	-11.8%[5.79 µM]
COc1ccc(-c2nc3c(c(SCC(=O)Nc4ccccc4F)n2)Cc2cc(C)ccc2O3)cc1	18.5%
COc1ccc(C(=O)N2CCCOCCNC(=O)[C@@H]3CCCC[C@@H]32)cc1F	-22.5%
Cc1ccc(Oc2c(C(F)(F)F)oc3cc(OCC(=O)NC4CCCCC4)ccc3c2=O)cc1	-29.7%
Cc1cccc(C(=O)N2CCn3nnc(CCC(=O)NC4CC4)c3C2)c1	-8.2%
CCCNC(=O)C1N(C(C)C)C(=O)C12CCCC2 (stereo not drawn)	7.1%
Cn1nnnc1SCCCNCc1cccc(OCc2ccccc2Cl)c1	10µM*
CC(C)(C)C1CCC2(CC1)NC(=O)N(CC(=O)N1CCN(c3ccc(F)cc3)CC1)C2=O (stereo not drawn)	-13.5%
COCCNC(=O)c1ccc(OC2CCN(Cc3cccc4c3OCO4)CC2)c(Cl)c1	7.08µM*
CN(C(=O)c1ccc2oc(CCc3ccccc3)nc2c1)C1CCOC1 (stereo not drawn)	-3.6%
Cc1ccccc1N1Cc2c(NCC3CCCCC3)ncnc2N(C)CC1=O	i
COc1ccc(CN2CC[C@@H]3CN(S(C)(=O)=O)[C@@H]3C2)cc1C	i
Cc1cc(=O)n2[nH]c(CC(=O)N3CCn4nc(C(C)O)cc4C3)nc2n1 (stereo not drawn)	-4.4%
CC(C)CCNC(=O)CC1Sc2ncccc2N(CC(C)C)C1=O (stereo not drawn)	-1.5%
Cc1ccc2c(c1)N1C(=O)OC[C@@H]1CCN(Cc1ccccn1)C2	14.0%[44.1 µM]
Cn1cc(CN2CCN3C(=O)N(Cc4ccccn4)C[C@H]3C2)cn1	i
N#Cc1cccc(C(=O)N2CCCCCCNC(=O)[C@@H]3CCCC[C@@H]32)c1	23.3%
COc1ccc(CCNC(=O)Cn2cccc2-c2nc(-c3ccc(F)cc3)no2)cc1OC	i
O=C(CN1C(=O)NC(c2ccccc2Cl)C2=C1COC2=O)Nc1ccc(C(F)(F)F)cc1 (stereo not drawn)	-11.8%
COCCN1C(=O)CS(=O)(=O)C12CCN(C(=O)c1ccc(Cl)cc1)CC2	11.8%
CC(C)NC(=O)N1CCC[C@@H](O)[C@H](NC(=O)c2ccc(OCCN3CCCC3)cc2)C1	-17.5%[44.1 µM]
COCC(=O)NC[C@@H]1C=C(C)[C@H](Cc2nc3ccccc3n2C)C[C@H]1C(C)C	10µM*
O=C1CC(c2ccccc2)N(C(=O)C2CC2)CCCN(C(=O)c2cccs2)CCN1 (stereo not drawn)	-17.9%
OCC1(c2nc(C3CCOCC3)nn2-c2cccc3c2CCC3)CC1	5.4%
SMILES	Pf Dd2 growth
CCCC(=O)N1CCc2cc(OC)c(OC)cc2C1COc1ccc(C(=O)OC)cc1 (stereo not drawn)	10µM*
Cc1ccc(NC(=O)Cn2c(N(C)Cc3ccccc3)nc(C)cc2=O)c(Cl)c1	-7.2%
COCCN1C[C@H]2CN(C(=O)NCc3ccccc3)CCN2C1=O	-9.5%[44.1 µM]
C#CCN(C)C(=O)[C@@H]1CCCN1[C@H](CC(C)C)C(=O)NC	-24.9%[44.1 µM]
CC(=O)c1ccc(NC(=O)O[C@@H]2CO[C@H]3[C@@H]2OC[C@@H]3n2nnnc2SCc2ccco2)cc1	6.31µM*
CCOc1ccc(C2c3c(oc4cc(C)c(C)cc4c3=O)C(=O)N2c2ccccn2)cc1 (stereo not drawn)	-7.5%
CCOc1ccc(NC(=O)c2c(C)oc3nc(C)nc(N4CCCC4)c23)cc1	i
O=C(Nc1ccc2c(N3CCCC3)ncnc2c1)c1cccc(F)c1	2µM*
Cc1nccn1CC(=O)N[C@@H]1CN(Cc2ccccn2)C[C@H]1CN(C)C	40.4%
NCc1cccc(-c2cc(C(F)(F)F)ccc2Cl)c1	10µM*
O=C(c1ccoc1)N1CC[C@@H]2[C@@H](CCC(=O)N2CCc2cnc[nH]2)C1	-10.1%
COC(=O)c1ccc2nc(C[C@@H]3C[C@@H](C(C)C)[C@H](CNC(=O)CN(C)C)C=C3C)[nH]c2c1	-4.6%
COc1ccc(N2CC(c3noc(-c4cccc(C)c4)n3)CC2=O)cc1 (stereo not drawn)	i
CN1CCN(C(=O)c2ccc3c(c2)N(Cc2cccc(Cl)c2)C(=O)c2ccccc2S3(=O)=O)CC1	i
O=C(NC1CCN(c2cc(-c3cccs3)[nH]n2)C1)c1cc2ccccc2[nH]1 (stereo not drawn)	14.1µM*
C=CCn1cc(CN2CCOC(Cc3cccc(OC)c3)C2)c(C)n1 (stereo not drawn)	-24.1%
O=C(Nc1ccc(-c2nnc3n2CCCC3)cc1)c1ccc(Cl)cc1	5.01µM*
Cn1nc(C2CCN(C(=O)NCc3ccccc3)CC2)c2c1CCOC2	15.7%[5.79 µM]
Cc1ccc(C(=O)N2CCCC(n3cc(-c4nc(C(C)C)no4)nn3)C2)cc1 (stereo not drawn)	-18.0%
COc1ccc(NC(=O)c2nnn(Cc3ccccc3C)c2N)c(OC)c1	1.12µM*
CCc1ccc(NC(=O)C2CCCN(S(=O)(=O)c3cccc4cccnc34)C2)cc1 (stereo not drawn)	14.1µM*
COc1ccccc1CN1CCCc2nc(C)nc(-c3ccc(O)cc3)c2C1	-16.1%
CCc1c(CN2CCN(c3cccc(C)c3)C(C)C2)csc1C (stereo not drawn)	0.2%
Cc1ccc2c(C)c(C(=O)NCC(c3ccc(Cl)cc3)N3CCOCC3)oc2c1 (stereo not drawn)	-19.8%
COc1cccc(-c2ccc(CN3CCN(c4cc(Cl)ncn4)C(=O)C3)cc2)c1	-23.0%
SMILES	Pf Dd2 growth
Cc1cc(C)c(Cn2c3ccccc3c3cnn(CC(=O)NCc4ccc(Cl)cc4)c(=O)c32)c(C)c1	7.94µM*
COCc1nncn1C1CCN(S(=O)(=O)c2ccccc2C(F)(F)F)CC1	16.6%
CC(C)(C)C(=O)Nc1cccc(-c2cn3cccnc3n2)c1	-5.6%
COc1ccc(C(=O)N2CCC(n3cc(-c4nc(C(C)C)no4)nn3)C2)cc1 (stereo not drawn)	i
CCN(C(=O)Cc1nc(-c2ccc(OC)cc2)no1)c1cccc(Cl)c1	-29.2%
CCc1ccc2c(c1)NC(c1ccc(F)cc1)=NC(c1ccncc1)=N2	-13.2%
CC(=O)Nc1ccc(OCC(=O)NCc2ccccc2F)nc1	14.4%
Cc1cnc(C2CCNC2)n1Cc1ccccc1 (stereo not drawn)	5.9%
C=CCOc1cccc(-c2nc(C(=O)N(C)Cc3ccccc3)cs2)c1	5.0%
CCCc1nc(C(=O)N2CCCCC2C(=O)OCC)cs1 (stereo not drawn)	1.3%
CCN1CCN(Cc2c(O)ccc3c(C)c(-c4ccc(OC)cc4)c(=O)oc23)CC1	5.01µM*
O=C(COc1ccccc1)N1CCC2(CC1)CN(c1ncccn1)CC2CO (stereo not drawn)	-23.6%
CCCCC(=O)N(CCC)CC1CCOC1 (stereo not drawn)	14.1%[5.79 µM]
O=C(Cc1ccccc1)N1CCC2(CC1)CN(c1ccncn1)CC2CO (stereo not drawn)	i
CCN1CCC(N2CCOC3(COCCN(C(=O)c4ccccc4C)C3)C2)CC1 (stereo not drawn)	3.8%
CCN(CC)c1cc(CCC(=O)NCCOC)ccn1	2.9%
COc1ccc(CNC(=O)CC[C@@H]2CNC(=O)[C@@H]3C[C@H](NCc4ccccn4)CN23)cc1	16.9%
CN1CCN(CCCNC(=O)c2cnn(-c3ccccc3)c2C2CCN(C(=O)OC(C)(C)C)CC2)CC1	i

Assay outcomes as filed in PubChem BioAssay.
